Assay results reported in PubChem BioAssay AID1626 (SRMLSC, 2009).
About 2,000 (0.91%) of roughly 220,000 compounds were called active. Not shown: some 2% with an inconclusive outcome. Cut-off read from the data, not from the text of the source: inconclusive = inhibition above about 80% without an active follow-up result; inactive = below that; test concentration not stated here. A selection follows. Entries with a potency or affinity are not part of this list.

Experiment: M. tuberculosis H37Rv growth inhibitors, H37Rv strain (AID 1626);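 note: bacteria incubated seven days before Alamar blue readout; 0% = bacteria only wells and 100% = bacteria with antibiotic wells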
Conditions: active compounds read high, concentration not given here

SMILES | inhibition
NC1=NCC(O)=C1c1nc2ccccc2[nH]1 | 4.96% (inactive)
O=C(/C=C/c1cn(CC(O)CN2CCOCC2)c2ccccc12)c1cccs1 (centres undefined) | 4.21% (inactive)
COc1ccc(C(=O)/C=C/c2cn(CC(O)CN3CCOCC3)c3ccccc23)cc1 (centres undefined) | 15.2% (inactive)
Cc1ccc(C(=O)/C=C/c2cn(CC(O)CN3CCOCC3)c3ccccc23)cc1 (centres undefined) | 78.3% (inactive)
O=Cc1cn(CC(O)CN2CCCCC2)c2ccccc12 (centres undefined) | -4.08% (inactive)
COc1ccc(C(=O)/C=C/c2cn(CC(O)CN3CCN(C)CC3)c3ccccc23)cc1OC (centres undefined) | -1.8% (inactive)
CCCCN(C)CC(O)Cn1cc(/C=C/C(=O)c2cccs2)c2ccccc21 (centres undefined) | 32.9% (inactive)
C=CCNC(=O)c1ccc(-c2ccc([N+](=O)[O-])cc2)o1 | 2.72% (inactive)
COc1cccc(/C=C2\SC(=S)N(NC(=O)c3ccncc3)C2=O)c1 | -9.97% (inactive)
O=C(NCc1csc(-c2cccs2)n1)Nc1ccc(F)cc1F | -1.75% (inactive)
OCCNCC(O)Cn1c2ccccc2c2ccccc21 (centres undefined) | 3.13% (inactive)
Cc1cc(C)n(CC(O)Cn2c3ccc(Cl)cc3c3cc(Cl)ccc32)c(=O)n1 (centres undefined) | 3.67% (inactive)
OCCn1c(-c2ccccc2)csc1=Nc1ccccc1 | 3.23% (inactive)
CCOc1ccc(N=c2scc(-c3ccc(OC)cc3)n2CCO)cc1 | 27.6% (inactive)
Cc1cc(C)cc(C(=O)NCCCc2ccccc2)c1 | -1.21% (inactive)
CCN(CC)C(=O)C1CCCN(Cc2sccc2C)C1 (centres undefined) | -5.07% (inactive)
Cc1nc(N)nc(COc2ccccc2)n1 | -5.7% (inactive)
CCc1nc(N2CCC(C)CC2)c2oc3ccccc3c2n1 | 21.7% (inactive)
CCc1nc(N2CCCCC2)c2oc3ccccc3c2n1 | 22.4% (inactive)
O=C(NCCCn1ccnc1)C(=O)NCC(c1cccnc1)N1CCN(c2ccccc2)CC1 (centres undefined) | 0.94% (inactive)
COC(=O)/C(=N/Nc1ccccc1)N1CCCc2ccccc21 | 38.7% (inactive)
ClC(=C\c1ccccc1)/C=N/N1CCN(c2ccccn2)CC1 | -1.5% (inactive)
CC(=O)Nc1ccc(NC(=O)CSc2ccc([N+](=O)[O-])cn2)cc1 | -4.39% (inactive)
O=C(CSc1ccccn1)Nc1ccc2c(c1)OCCO2 | -16.3% (inactive)
CCSc1nnc(NC(=O)c2cnccn2)s1 | 2.03% (inactive)

SMILES | inhibition
O=C(Nc1nnc(SCc2ccc(F)cc2)s1)c1cccnc1Cl | 7.86% (inactive)
CCSc1nnc(NC(=O)c2cccnc2Cl)s1 | -8.72% (inactive)
CSc1ncccc1C(=O)Nc1nnc(C2CC2)s1 | 0.73% (inactive)
O=C(Nc1nnc(C2CC2)s1)c1ccncc1 | -4.03% (inactive)
CC(=O)Nc1nnc(SCc2ccc(F)cc2)s1 | 1.23% (inactive)
Cc1cnc(C(=O)Nc2nnc(C)s2)cn1 | -5.75% (inactive)
O=C(Nc1nnc(SCc2c(Cl)cccc2Cl)s1)c1ccc2ncsc2c1 | 29.9% (inactive)
COc1ccc(N2CCN(C(=O)C(C)(C)Oc3ccc(Cl)cc3)CC2)cc1 | 10.8% (inactive)
CCCCn1c(/C=C/c2ccco2)nc2ccccc21 | -4.08% (inactive)
CN(CCC(=O)Nc1ccc2c(c1)OCO2)Cc1ccccc1 | -7.11% (inactive)
Cc1cccc(S(=O)(=O)NNC(=O)Cc2cccn2C)c1 | 3.18% (inactive)
COc1ccccc1NC(=O)COc1ccc(Br)cc1CNCCCN1CCOCC1 | -1.49% (inactive)
Oc1ccccc1/C=N/[n+]1ccccc1 | -3.35% (inactive)
CCc1cc(=O)oc2cc(OCC(=O)O)c(Cl)cc12 | -5.56% (inactive)
CCC(=O)Nc1nnc(SCc2ccc(F)cc2)s1 | 7.4% (inactive)
O=C(Nc1nnc(SCc2ccc(F)cc2)s1)c1ccco1 | -8.91% (inactive)
CCCCNC(=O)Nc1ccccc1C(=O)Nc1ccc(OC)cc1 | -1.66% (inactive)
CCc1cccc(NC(=O)C(NC(=O)C2CCCCC2)C(C)C)c1 (centres undefined) | -6.21% (inactive)
COc1ccc(C)cc1S(=O)(=O)N1c2ccccc2CC1C (centres undefined) | 2.45% (inactive)
CCOC(=O)c1cnc(-n2nc(C)cc2C)nc1Oc1ccc(C(=O)OC)cc1 | 8.41% (inactive)
CCOC(=O)c1cnc(-n2nc(C)cc2C)nc1Oc1ccc(C#N)cc1 | -2.96% (inactive)
CCOC(=O)c1cnc(-n2nc(C)cc2C)nc1NC | 19.4% (inactive)
CCOC(=O)c1cnc(-n2nc(C)cc2C)nc1NNc1nc(C)cc(C)n1 | 71.3% (inactive)
CCOC(=O)c1cnc(-n2nc(C)cc2C)nc1N(C)C | 4.9% (inactive)
CCOC(=O)c1cnc(-n2nc(C)cc2C)nc1Nc1cccc(C(=O)O)c1 | 7.26% (inactive)

SMILES | inhibition
CCOC(=O)c1cnc(-n2nc(C)cc2C)nc1Nc1ccc(O)cc1 | 0.145% (inactive)
CCOC(=O)c1cnc(-n2nc(C)cc2C)nc1N1CCOCC1 | -9.47% (inactive)
O=C(O)c1cccnc1Br | 1.4% (inactive)
Cc1ccc(/C=N/OC(=O)c2nn(C)cc2Cl)cc1 | 11.9% (inactive)
CCC1CSC(Nc2ccc(C(=O)/C=C/c3ccc(OC)c(OC)c3)cc2)=N1 (centres undefined) | 44.8% (inactive)
CCCc1cc(=O)[nH]c(SCc2ccc(F)cc2)n1 | -1.85% (inactive)
COc1cccc(NC(=O)N2CCCc3ccccc32)c1 | 15% (inactive)
COc1cccc2sc(N(CCCN(C)C)C(=O)COc3ccc(Cl)cc3)nc12 | -2.48% (inactive)
COc1cccc2sc(N(CCCN(C)C)C(=O)c3sc4ccccc4c3Cl)nc12 | 1.6% (inactive)
Cc1cccc(C(=O)Nc2ccccc2C(=O)OCC(=O)Nc2ccc(C#N)cc2)c1 | 45% (inactive)
CCNC(=O)COC(=O)CNC(=O)c1cc(Cl)cc([N+](=O)[O-])c1 | -10% (inactive)
CN(C)C(=O)Oc1ccc(Cl)c2cccnc12 | -4.68% (inactive)
O=C(Oc1ccc(Cl)c2cccnc12)N1CCCCC1 | 4.79% (inactive)
CCCC(=O)Nc1ccc(NC(=O)c2ccccc2Cl)nc1 | 7.45% (inactive)
O=C(N/N=C/C=C\c1ccc([N+](=O)[O-])cc1)c1cccnc1 | -15.7% (inactive)
O=C1/C(=C/c2cccnc2)Oc2cc(OS(=O)(=O)c3ccc(Cl)cc3)ccc21 | 13.6% (inactive)
Cc1ccc(S(=O)(=O)Oc2ccc3c(c2)O/C(=C\c2cccnc2)C3=O)cc1 | -0.74% (inactive)
O=C1/C(=C/c2ccncc2)Oc2cc(OS(=O)(=O)c3ccccc3)ccc21 | 21.6% (inactive)
CS(=O)(=O)Oc1ccc2c(c1)O/C(=C\c1cccnc1)C2=O | -6.08% (inactive)
Cc1ccc2[nH]cc(C(=O)CN3CCOCC3)c2c1 | -4.26% (inactive)
COc1ccc(C2C3=C(CCCC3=O)Nc3n[nH]c(C)c32)cc1OC (centres undefined) | -5.11% (inactive)
CCOC(=O)CSc1nnc(CNc2cccc(Cl)c2)n1-c1ccccc1 | 5.48% (inactive)
N#Cc1nc(-c2ccc(OCc3ccc(Cl)cc3)cc2)oc1NCCCn1ccnc1 | -1.04% (inactive)
N#Cc1nc(-c2ccc(OCc3ccccc3)cc2)oc1NCCCn1ccnc1 | 4.85% (inactive)
Cc1cccc(C)c1Nc1nnc(SCc2cn3cccc(C)c3n2)s1 | -7.42% (inactive)

SMILES | inhibition
COc1ccc(-c2cc(=Nc3ccccc3)c3cc(C)ccc3o2)cc1 | 17.7% (inactive)
COc1ccc(-c2cc(=Nc3ccc(C)cc3)c3ccccc3o2)cc1 | 12.8% (inactive)
O=C(CNC(=O)c1ccco1)Nc1ccc(S(=O)(=O)N2CCCC2)cc1 | -5.82% (inactive)
CN(C)CCCN(C(=O)CCc1ccccc1)c1nc2ccc(F)cc2s1 | 7.03% (inactive)
Cc1ccc2nc(N(CCCN(C)C)C(=O)CCc3ccccc3)sc2c1 | 9.45% (inactive)
O=C1NC(c2ccccc2)=NC1(NS(=O)(=O)c1ccc(Cl)cc1)C(F)(F)F (centres undefined) | 7.08% (inactive)
O=C(c1cccs1)c1coc2ccc(O)cc12 | 51% (inactive)
O=C(c1ccc(Cl)cc1)c1coc2ccc(O)cc12 | -6.06% (inactive)
COc1ccc(OC)c(C(=O)c2coc3ccc(O)cc23)c1 | -1.33% (inactive)
O=C(c1coc2ccc(O)c(CN3CCOCC3)c12)C1CC1 | 4.13% (inactive)
CN1CC(=O)N(CC(=O)Nc2ccc(F)cc2)c2ccccc2C1=O | -5.02% (inactive)
COc1ccc(C(=O)Nn2c(CCC(=O)O)ccc2-c2ccc(C)cc2)cc1OC | -3.08% (inactive)
Cc1cccc(N2CCN(C(=O)N3CCOCC3)CC2)c1C | -3.5% (inactive)
Cc1nn(C)c(C(=O)NNC(=S)NC2CCCCC2)c1Br | 10.2% (inactive)
Cc1ccc(NC(=O)COC(=O)CCNS(=O)(=O)c2ccc(C)c(C)c2)cc1 | -0.05% (inactive)
CCN(CC)c1ccc(/C=C(/C#N)c2nc3ccc(C)cc3[nH]2)c(OC(C)C)c1 | 16.2% (inactive)
CCCOc1cc(N(CC)CC)ccc1/C=C(/C#N)c1nc2ccc(C)cc2[nH]1 | 61.6% (inactive)
FC(F)(F)c1ccc(CN2C[C@@H]3C(c4ccccc4)C4(c5cccnc5)CC3(C4)[C@H]2c2ccccc2)cc1 (some centres undefined) | 20.3% (inactive)
COc1ccccc1S(=O)(=O)CC(O)COc1ccc(C#N)cc1 (centres undefined) | -1.05% (inactive)
Cc1nccn1CC(=O)N/N=C/c1c[nH]c2ccccc12 | 3.79% (inactive)
COC(=O)c1ccc(OC(=O)CCN2c3ccccc3Sc3ccccc32)cc1 | 1.13% (inactive)
O=C(CCN1c2ccccc2Sc2ccccc21)Oc1ccccc1 | 22.8% (inactive)
CSCCC(NC(=O)c1ccccc1)c1nc(-c2ccccc2)no1 (centres undefined) | 2.56% (inactive)
CCOc1cc(Br)ccc1S(=O)(=O)N1CCC(C(N)=O)CC1 | -1.13% (inactive)
